This is part of a sample that, as a whole, favours compounds with a hit. Of some 79,000 tested, about 15% had one in any assay. A number with no mark means an inactive call. Activity calls are given as the source filed them. Rule as the data show it: active = growth inhibition above about 70%; inactive = the rest.

A short description of the experiment: NCI Yeast Anticancer Drug Screen. Data for the bub3 strain (AID 167). The following applies: S. cerevisiae bub3 mutant strain, at 50.0 µM, stronger effect = higher value. As for the experimental part: Growth inhibition of yeast strains with defined genetic alterations is measured as a screen for potential anti-cancer activity. Selected strains with alterations in DNA damage repair or cell cycle control were exposed to compounds and growth inhibition was measured relative to vehicle treated controls. The strain used in this assay is bub3
Consider `COc1ccc(CCn2cnn3c(=O)c4ccccc4nc3c2=O)cc1OC`, for which the growth inhibition is -17.4%. On to `Cc1ccc(C(=O)NCCN2CCCC2)c([N+](=O)[O-])c1OCc1ccccc1`, for which the growth inhibition is -4.85%. The figure for `COC(=O)c1ccccc1N(C)C(=O)c1cc(OC)c(OC)c(OC)c1` is -19.4%; for `COC(=O)C1CCC(=O)N1C(c1ccc(OC)cc1)c1ccc(OC)cc1` (stereo not given) it is 8.3%. Take `CC1=CC(=O)N(n2c(-c3ccccc3)n[nH]c2=O)C1=O`: the growth inhibition was -13.2%. `CNc1ccc(O)cc1`: the growth inhibition is -0.05%. The value for `COc1ccc(-c2cc(C(O)C3CCCCN3)c3ccccc3n2)cc1` (stereo not given) was -31.1%; that for `CN(C)C(=O)C1CCC(CC2CCCCC2)CC1` (stereo not given) was 98.3% (active). Consider `CCN(CC)c1ccc(/C=C\c2c(C)cnc3ccccc23)cc1`, for which the growth inhibition was 34.6%. Consider `COC(=O)/C(=N\NC(=S)NN)C(C(=O)C(=O)Nc1ccccc1C(N)=O)c1nc2ccccc2[nH]c1=O` (stereo not given), for which the growth inhibition was -4.5%. Turning to `Cn1nc(-c2ccc(Cl)c(Cl)c2)[n+]([O-])c2c(=O)n(C)c(=O)nc1-2`, the growth inhibition is 85.3% (active). The value for `N#CC1CCCC/C1=N/NC(N)=O` (stereo not given) was -6.65%; that for `O=C(c1ccccc1)c1ccccc1-c1nc2ccccc2c(=O)o1` was 30.8%.

`Nc1nc(SCc2ccc(F)cc2)c2[nH]cnc2n1`: the growth inhibition is 12.8%.

On to `C[N+](C)(C)CCOC(=O)C(c1ccccc1)C1(O)CCCC1` (stereo not given), for which the growth inhibition is -1.7%. For `C=CCOC(=O)CCCCC`, the growth inhibition was -3.65%.

For the compound `COc1ccc(S(=O)(=O)c2ccc(F)cc2)cc1`, the growth inhibition is -12.7%. For the compound `CCCCCCCCCCC/C=N\[N+](C)(C)C`, the growth inhibition is 98.8% (active). For `O=[N+]([O-])c1cc2ccccc2nc1-c1ccccc1`, the growth inhibition is 7.2%.

For `Cc1ccc(OCC(=O)C2CSc3ccc(Cl)cc32)cc1` (stereo not given), the growth inhibition is 75.7% (active). The value for `COC(=O)CCOc1ccccc1` was -8.8%; that for `CCOC(=O)C(C)(C(=O)OCC)C(C)Cc1cccc2ccccc12` (stereo not given) was -7.15%.

Turning to `COc1cc(C)c(C#N)c(OC)n1`, the growth inhibition was 20.2%.

As for `CCCCNC(=O)OCCN=c1c2ccccc2ccc2ccccc12`, the growth inhibition is -1.3%. `O=C(O)/C=C/C(=O)Nc1cc(Cl)cc2c1-c1c(Cl)cc(Cl)cc1C2=O`: the growth inhibition was -4%. Regarding `COc1ccc2c(c1OC)C1=NCCc3cc4c(cc3C1(OC)C2=O)OCO4` (stereo not given), the growth inhibition is 13.7%. For `O=C(NC(=O)c1c(F)cccc1F)Nc1ccc(C(O)(C(F)(F)F)C(F)(F)F)cc1`, the growth inhibition is 6%. The value for `C/C=C/C(=O)OCCOc1ccccc1-c1ccccc1` was 25.2%.

Turning to `CC12CCC(=O)C=C1CCC1C2C(=O)CC2(C)C1CCC2(O)C(=O)Cn1cc(F)c(=O)[nH]c1=O` (stereo not given), the growth inhibition is -1.25%. The value for `O=C(O)C1CCCCN1/N=C/c1cccc([N+](=O)[O-])c1` (stereo not given) was 26.9%; that for `Cc1nc(N)nc(-c2ccccc2)c1N=Nc1cc(Cl)cc(Cl)c1` was -5.15%. Turning to `C(=C1\CCC/C(=C/c2ccccc2)C1=NNc1ccccc1)/c1ccccc1`, the growth inhibition was 11%.

On to `CCOC(=O)C12CCCC1(O)N(NC(=O)OC(C)(C)C)C(C)=C2C(=O)OC` (stereo not given), for which the growth inhibition is 0.35%. Consider `ClC1=C(Cl)C2(Cl)CC1(Cl)C1CCCCC12` (stereo not given), for which the growth inhibition is 16.6%. The figure for `Oc1cccc(C(c2ccccc2)c2ccccc2)c1` is -3.6%; for `Cc1ccc2c(c1)[nH]c(=S)n2C=C1C(=O)CC(C)(C)CC1=O` it is -21.6%; for `CCN(CC)CCOC(=O)c1ccc(NC(=O)OCCC(C)OC(=O)Nc2ccc(C(=O)OCCN(CC)CC)cc2)cc1` (stereo not given) it is -6.6%.

Regarding `CC(C)(C)CC(C)(C)N1CNC(=S)NC1`, the growth inhibition is 21.8%. The value for `C[Si](C)(C)c1ccc(-c2ccccc2)cc1` was 22.5%. Take `COC1(C)CNc2ccccc2C(=O)N1` (stereo not given): the growth inhibition was 23.1%.
